In the library only some 21% were active in any assay of this set; here they are far more common.
ClpP mod: qHTS Assay for Activators of ClpP; ATP-dependent Clp protease proteolytic subunit (Bacillus subtilis (strain 168)), P80244; purified B. subtilis ClpP, FRET peptide cleavage, 20 min; Potency, µM (series often up to 57.5 µM), for the others: top-dose activity change, negative = active; actives 1.9% (n = 340,000); active = well fitted falling curve with a large enough effect; inconclusive = small, poorly fitted or top-dose-only effect; inactive = no such curve, though single readings can be large or run the other way; note: potency is the fitted concentration of half-maximal effect; the source files actives as falling curves though it sought activators and does not explain the sign; nearly all actives have a fitted effect of over 65% in size
Target sequence (P80244 whole entry, looked up): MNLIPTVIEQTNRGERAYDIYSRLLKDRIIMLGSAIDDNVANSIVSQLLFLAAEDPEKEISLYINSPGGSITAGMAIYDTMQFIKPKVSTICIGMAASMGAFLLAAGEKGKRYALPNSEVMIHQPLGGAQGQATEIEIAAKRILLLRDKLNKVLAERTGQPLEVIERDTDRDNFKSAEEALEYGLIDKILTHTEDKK
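Purified B. subtilis ClpP, 10 microg/mL final in Tris/HCl pH8 with KCl, BSA, glycerol and Tween-20, cleaved an Abz/nitrotyrosine-quenched decapeptide. Fluorescence (ex 320, em 430) was read at 0 and 20 min at room temperature. Delta was normalized to 5.8 microM ADEP and DMSO/no-enzyme controls.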
IL-1B inflam inh: inflammasome signaling inhibition, IL-1 beta readout; THP-1 LPS/ATP IL-1B secretion, AlphaLISA, 16 h; stronger effect = lower value; activity change, % at 57.5 µM; actives 4.7% (n = 360,000); AID 743279; in the data active = activity change below about -50%; inconclusive = mostly about -30% to -49%; note: % is set by controls: 0 for no effect and ±100 for the full control effect
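THP-1 cells pretreated 1 hr with compounds (up to 57.5 uM final), then stimulated with LPS (250 ng/mL final) plus ATP (1.25 mM final); secreted IL-1B measured by AlphaLISA after 16 hr, decreased signal indicating inhibition.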
TDP1 cell noCPT: qHTS for Inhibitors of human tyrosyl-DNA phosphodiesterase 1 (TDP1): qHTS in cells in absence of CPT; DT40 Tdp1-/- hTDP1 cells, no CPT, ATP luminescence, 48 h; Potency, µM (doses to about 46.2 µM), for inactives: top-dose activity change, negative = growth inhibition, most hits filed as inhibitors; actives 15% (n = 420,000); AID 686978, 2013; note: potency is the fitted concentration of half-maximal effect; % is set by controls: 0 for no effect and ±100 for the full control effect; nearly all actives have a fitted effect of over 55% in size
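No-CPT arm: Tdp1-/-;hTDP1 DT40 cells (400/well) plus compounds, incubated ≥48 hr at 37 °C. Readout CellTiter-Glo luminescence.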
D3 ag: agonists of human D3 dopamine receptor; D3R DiscoveRx beta-arrestin cells, luminescence, 90 min; actives 0.58% (n = 410,000); AID 652048; max activation, %; in the data active = max activation above about 30%; note: 0% is about no effect
Target sequence (P35462 whole entry, looked up): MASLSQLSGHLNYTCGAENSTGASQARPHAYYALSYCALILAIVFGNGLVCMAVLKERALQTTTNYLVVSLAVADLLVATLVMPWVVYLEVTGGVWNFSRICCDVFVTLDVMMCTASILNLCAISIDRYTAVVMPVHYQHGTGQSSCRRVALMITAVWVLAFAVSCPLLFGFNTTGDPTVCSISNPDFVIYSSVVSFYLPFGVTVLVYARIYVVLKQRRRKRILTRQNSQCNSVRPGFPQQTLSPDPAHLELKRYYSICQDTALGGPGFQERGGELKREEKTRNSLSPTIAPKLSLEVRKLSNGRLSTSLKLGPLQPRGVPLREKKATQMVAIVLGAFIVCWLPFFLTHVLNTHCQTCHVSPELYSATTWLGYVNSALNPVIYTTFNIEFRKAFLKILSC
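Agonist-mode cell screen: cells plated at 1500/well and incubated overnight at 37 °C, then exposed to library compounds for 90 min at 37 °C. Detection reagent was added for 30–60 min at room temperature, and luminescence was read.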
DRD3 antagonist: blocks the human D3 dopamine receptor. max response, negative = inhibition, %. actives 2.5% (n = 360,000). D3R cells, DiscoveRx beta-arrestin luminescence, antagonist mode; stronger effect = lower value. AID 652054; in the data active = max response below about -50%; inconclusive = no clear call, values can overlap the other calls; note: % is set by controls: 0 for no effect and ±100 for the full control effect
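Cells plated overnight at 1500 cells/well, then exposed to library compounds with dopamine controls for 90 minutes at 37 degrees C. DiscoveRx reagent added for 30–60 minutes at room temperature; luminescence read, quantitative HTS format.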
TDP1 cell CPT: DT40-hTDP1 cell growth loss with CPT | chicken DT40 Tdp1-/-;hTDP1 cells + 20 nM CPT, ATP luminescence, 48 h | Potency, µM (highest dose often 46.2 µM), inactives show at the top dose activity change, negative = growth inhibition, hits mostly inhibitors | actives 12% (n = 420,000) | AID 686979; note: potency is the fitted concentration of half-maximal effect; % is set by controls: 0 for no effect and ±100 for the full control effect; nearly all actives have a fitted effect of over 55% in size
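Chicken DT40 Tdp1-/- cells stably complemented with human TDP1 were seeded at 400 cells/well in medium containing 20 nM camptothecin, exposed to pin-transferred compounds, and grown at 37 °C for at least 48 hr. Viability was read as ATP luminescence.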
Numbers without * were called inactive; i = inactive; u = inconclusive; x = no result given. Unless noted, calls come from the whole dose curve; as a rule, active = well fitted inhibition curve with a large enough effect; inconclusive = small, poorly fitted or top-dose-only effect; inactive = flat fitted curve, though single readings scatter.

SMILES	ClpP mod	IL-1B inflam inh	TDP1 cell noCPT	D3 ag	DRD3 antagonist	TDP1 cell CPT
O=C(NCc1cccc(Cl)c1)c1ccc2c(c1)nc1n2CCOC1	0.0%	x	u	7.2	x	0.5%
CCCSc1nc2c(cnn2-c2ccc(C)c(C)c2)c(=O)[nH]1	-4.1%	-9.5	0.8%	-1.7	-21.3	-4.2%
CSCCC(NC(=O)c1ccco1)C(=O)NCC(c1ccccc1)N(C)C (configuration not stated)	-0.5%	0.0	2.1%	-18.1	-12.0	9.0%
N#C/C(=C/c1ccc(Br)s1)C(=O)NCCc1c[nH]c2ccccc12	-1.6%	u	20.6µM*	0.4	2.2	23.1µM*
C=CC(C1=CC(=O)C(OC)=CC1=O)c1ccc(OC)cc1 (configuration not stated)	x	x	2.91µM*	x	x	3.26µM*
Cc1cccc(-c2nc3c4ccccc4nc(NCCc4ccccc4)n3n2)c1	-8.4%	x	u	-7.2	x	u
CCCC#Cc1ccc2c(c1)O[C@@H](CN(C)Cc1ccc3c(c1)OCO3)[C@H](C)CN([C@@H](C)CO)S2(=O)=O	-15.3%	-2.6	2.31µM*	0.9	-19.3	7.31µM*
C=CCn1c(NCc2ccccc2OC)nc2ccccc21	1.3%	-13.2	u	-8.8	-11.5	-26.4%
CSc1ccc(CN2CCC2(C)C(=O)Nc2cnc3ccccc3c2)cc1 (configuration not stated)	-4.4%	-20.3	u	-3.7	0.0	u
Cc1ccc(C)c(CNC(=O)CCn2cccn2)c1	1.0%	x	-16.8%	-8.7	x	-0.8%
CCOC(=O)CNC=C(C(=O)OCC)C(=O)OCC	-3.1%	-7.0	0.8%	7.9	0.0	-5.0%
COc1ccccc1C(=O)N1CCN(C(=O)c2oc3c(C)c(C)ccc3c2C)CC1	-0.6%	-27.4	16.4µM*	3.8	24.3	u
O=C(CCl)Nc1cc(S(=O)(=O)N2CCCCCC2)ccc1Cl	-1.6%	-101.4*	2.59µM*	0.2	-2.4	3.66µM*
C[C@@H]1C[C@H]2C3C[C@H](F)C4=CC(=O)C=CC4(C)[C@@]3(F)[C@@H](O)CC2(C)[C@@]1(O)C(=O)COC(=O)C(C)(C)C (some centres not stated)	x	x	u	-19.1	x	14.3%
CC(NC(=O)c1ccc2ccccc2n1)c1ccccc1 (configuration not stated)	x	-24.7	u	0.7	4.4	u
CC1=C(C(=O)O)CC(S(=O)(=O)O)C1(C)C (configuration not stated)	-0.9%	2.9	-3.5%	0.3	13.8	5.7%
Cc1ccc(CNC(=O)CCS(=O)(=O)c2ccc3c(c2)NC(=O)CS3)cc1	-0.2%	14.4	1.3%	1.1	-1.1	-29.9%
CCn1c(SCC(N)=O)nc2cc(S(=O)(=O)N3CCOCC3)ccc21	x	-6.0	-2.6%	0.1	-12.1	-26.1%
Cc1ccc(NCC(=O)N/N=C/c2cc3ccccc3nc2Cl)cc1	-9.4%	-21.0	29.1µM*	2.3	-6.1	23.1µM*
Cc1cc(C)n(-c2nc(NCCN(C)C)c3c4c(sc3n2)COC(C)(C)C4)n1	x	x	23.1µM*	-6.6	-18.4	u
COC(=O)c1ccc2nc(NC(=O)CCS(=O)(=O)c3ccccc3)sc2c1	-24.0%	15.3	9.2µM*	-5.3	12.7	8.2µM*
Cc1c(C(=O)N2CCC(Cc3ccccc3)CC2)cccc1[N+](=O)[O-]	x	-104.1*	u	2.3	2.6	u
CCSc1cc(C)nc2c(-c3ccccc3)c(C)nn12	3.5%	-14.2	-15.7%	1.6	12.0	-7.8%
Cc1ccc(NC(=O)C2CCCN(S(=O)(=O)c3c(C)noc3/C=C/N(C)C)C2)cc1F (configuration not stated)	-1.8%	-24.4	18.4µM*	2.2	17.1	u
CCc1ccc(N2CN(CCc3ccccc3)CNC2=S)cc1	0.2%	18.0	29.1µM*	0.2	-1.1	u
SMILES	ClpP mod	IL-1B inflam inh	TDP1 cell noCPT	D3 ag	DRD3 antagonist	TDP1 cell CPT
Cn1cc(C(=O)C(=O)N2CCCc3ccccc32)c2ccccc21	-0.4%	21.0	13µM*	-10.9	-21.9	16.4µM*
COC(=O)c1ccccc1NC(=O)Cn1c(=O)nc(-c2ccccc2)c2cc(Cl)ccc21	-16.2%	x	-25.1%	1.6	x	5.2%
COc1ccc(/C=C/C(=O)NCc2cn(C)nc2C)cc1COc1ccc(Cl)cc1Br	14.1µM*	-20.4	u	-11.4	-10.2	-26.9%
Cc1cccc(/C=N/NC(=O)c2c(-c3ccccc3)noc2C)c1O	9.4%	134.7	2.91µM*	1.7	7.5	18.4µM*
Cc1csc(SC(C)C(=O)NCC2CCCCC2)n1 (configuration not stated)	-2.9%	17.7	-20.3%	-15.0	-6.6	4.1%
COc1ccc(-c2nc3cc(C)c(Br)c(C)n3c2Cc2ccc(C)cc2)cc1OC	-1.1%	17.4	u	7.1	15.4	u
COc1cccc(CN(C(=O)c2cc3ccccc3oc2=O)C2CCS(=O)(=O)C2)c1 (configuration not stated)	-7.5%	2.2	17.5%	-7.9	-1.6	1.4%
COc1ccccc1-c1ccc(C(=O)N(C)CC2COCCO2)c(N2CCN(c3ccccc3F)CC2)n1 (configuration not stated)	x	x	-9.5%	x	x	-7.7%
CCOC(=O)N1CCN(S(=O)(=O)c2ccc(C(=O)N(CCCN(C)C)c3nc4ccc(CC)cc4s3)cc2)CC1	-0.7%	-61.8*	u	-8.4	-23.4	u
Cc1ccccc1OCC(=O)NCC(=O)OCC(=O)c1ccc([N+](=O)[O-])cc1	2.4%	u	11.2µM*	-1.5	12.7	25.9µM*
O=C(Cn1cnc2c(OCc3ccccc3)ncnc21)NCc1ccc2[nH]ccc2c1	-1.1%	6.8	16.4µM*	5.2	27.7	u
O=C(Nc1ccc(S(=O)(=O)Nc2ccccc2F)cc1)N1CCCCC1	0.7%	i	-17.7%	-7.7	-16.9	u
Clc1ccc(OCCN2CCOCC2)cc1Cl	-0.5%	-7.1	-12.4%	1.0	-66.4*	-8.7%
